Test systems include DU-145 prostate; K-562 leukemia; MALME-3M melanoma; MDA-MB-231 breast; RXF 393 renal; SF-268 CNS; SF-295 CNS; SF-539 CNS; UACC-257 melanoma; M14 melanoma; HCT-15 colon; HT29 colon; SNB-75 CNS; SNB-19 CNS; U251 CNS; SK-MEL-5 melanoma; UACC-62 melanoma; LOX IMVI melanoma; SK-MEL-28 melanoma; PC-3 prostate.
What all share (test): NCI-60 one-dose screen, 48 h (100 = growth as untreated, 0 = no growth, -100 = all killed)
What all share (conditions): 10 µM unless noted

This is part of a sample that, as a whole, favours compounds with a hit. Of some 83,000 tested, about 20% had one in any assay.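 Activity criterion: percent growth below 10, measured after cells in 96-well plates were exposed to a single compound concentration for 48 hours.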 Unmarked numbers belong to inactive results. The source made the active and inactive calls.

On to `CCN1C(=O)N(CC)C2C1NN=c1s/c(=C\c3ccc[nH]3)c(=O)n12` (centres undefined), for which the growth with DU-145 prostate is -11.9% (active); in the assay on K-562 leukemia, 10.2%; with MALME-3M melanoma it was 34.5%; in the assay with MDA-MB-231 breast, 30.6%; with RXF 393 renal it was -26.6% (active); with SF-268 CNS, 44.6%. The growth is 12.4% with SF-295 CNS; -21.5% (active) with SF-539 CNS; 46.7% with UACC-257 melanoma; -5.38% (active) with M14 melanoma; 24.4% in the assay with HCT-15 colon; -10.4% (active) in the assay with HT29 colon. Also, the growth was -23.6% (active) with SNB-75 CNS; 24.9% in the assay with SNB-19 CNS; 9.08% (active) with U251 CNS; 30% with SK-MEL-5 melanoma; 25.7% in the assay with UACC-62 melanoma; 43% in the assay with LOX IMVI melanoma. For the same compound, in the assay on SK-MEL-28 melanoma, the growth is 46%.
On to `CCN1C(=O)N(CC)C2C1N=C(SCc1ccc(Cl)cc1)N2/N=C/C=C/c1ccccc1OC` (centres undefined), for which the growth in the assay with DU-145 prostate is 90.7%; with K-562 leukemia, 20.9%; in the assay on MALME-3M melanoma, 60.9%; in the assay with MDA-MB-231 breast, 75.2%; in the assay with RXF 393 renal, 49.8%; with SF-268 CNS, 64.5%. For the same compound, the growth with SF-295 CNS is 57.5%; in the assay with SF-539 CNS it was 68%; in the assay with UACC-257 melanoma, 42%; with M14 melanoma it was 45.5%; in the assay on HCT-15 colon it was 31.4%; in the assay on HT29 colon, 58.3%. The growth in the assay with SNB-75 CNS is 50.1%; with SNB-19 CNS, 79.3%; in the assay on U251 CNS it was 68.8%; with PC-3 prostate, 43.7%; in the assay on SK-MEL-5 melanoma, 44.2%; in the assay with UACC-62 melanoma it was 31.2%. Moreover, the values for the growth in the assay with LOX IMVI melanoma and in the assay on SK-MEL-28 melanoma were 44.5% and 70.9%, respectively.
Consider `Cc1ccc(C=C2C(=O)NC(=O)NC2=O)cc1`, for which the growth in the assay with DU-145 prostate is 108%; in the assay with K-562 leukemia, 86.1%; with MALME-3M melanoma it was 101%; in the assay with MDA-MB-231 breast, 118%; in the assay with RXF 393 renal, 113%; with SF-268 CNS it was 100%. Besides, the growth in the assay on SF-295 CNS is 104%; in the assay with SF-539 CNS, 111%; in the assay on UACC-257 melanoma it was 94%; in the assay on M14 melanoma it was 101%; with HCT-15 colon, 104%; in the assay on HT29 colon, 103%. Further, the growth in the assay on SNB-75 CNS was 92.5%; in the assay on SNB-19 CNS, 106%; in the assay on U251 CNS, 99%; in the assay with PC-3 prostate, 95.9%; in the assay on SK-MEL-5 melanoma, 100%; with UACC-62 melanoma, 102%. In addition, the growth in the assay with LOX IMVI melanoma was 98.6%; in the assay on SK-MEL-28 melanoma, 107%.
For `C=C(c1ccc(OC)c(/C=C/C(=O)c2ccc3c(c2)OCO3)c1)c1cc(OC)c(OC)c(OC)c1`, the growth is 9.67% (active) with DU-145 prostate; 6.89% (active) with K-562 leukemia; 67.2% in the assay with MALME-3M melanoma; 29% in the assay with MDA-MB-231 breast; 3.52% (active) in the assay on RXF 393 renal; 19.3% in the assay with SF-268 CNS. For the same compound, the growth in the assay on SF-295 CNS was 10.7%; in the assay on SF-539 CNS, -21.8% (active); in the assay with UACC-257 melanoma, 58.7%; with M14 melanoma, 11.3%; with HCT-15 colon, -8.44% (active); with HT29 colon it was 10.2%. In addition, the growth in the assay on SNB-75 CNS was 5.07% (active); with SNB-19 CNS, 30.9%; in the assay on U251 CNS, 11%; in the assay on PC-3 prostate, 26.5%; in the assay on SK-MEL-5 melanoma it was 0.661% (active); in the assay on UACC-62 melanoma, 2.65% (active). Further, the growth is -51.1% (active) with LOX IMVI melanoma and 11.5% with SK-MEL-28 melanoma.
With `CC/C=C\C[C@H](O)C/C=C1/C(=O)C=C[C@@H]1C/C=C\CCCC(=O)O`, the growth with DU-145 prostate was 60.2%; in the assay with K-562 leukemia, 17.1%; with MALME-3M melanoma it was 67.5%; with MDA-MB-231 breast, 56.7%; in the assay with RXF 393 renal, 94.2%; in the assay with SF-268 CNS, 81.3%. Further, the growth was 96% in the assay with SF-295 CNS; 59.2% in the assay with SF-539 CNS; 55.2% in the assay with UACC-257 melanoma; 57.8% with M14 melanoma; 74.6% in the assay on HCT-15 colon; 47.9% with HT29 colon. The growth in the assay on SNB-75 CNS was 88.9%; with SNB-19 CNS it was 65%; in the assay with U251 CNS it was 3.29% (active); with PC-3 prostate it was 61.3%; in the assay on SK-MEL-5 melanoma it was 60.3%; in the assay with UACC-62 melanoma it was 27.7%. For the same compound, the figures for the growth in the assay on LOX IMVI melanoma and in the assay with SK-MEL-28 melanoma were 17.4% and 54.4%, respectively.
Regarding `COC(=O)c1c2c(n3ccccc13)C(=O)c1ccccc1C2=O`, the growth was 69.4% in the assay on DU-145 prostate; 54.9% in the assay on K-562 leukemia; 55.8% in the assay on MALME-3M melanoma; 64.4% with MDA-MB-231 breast; 72.1% in the assay on RXF 393 renal; 74% in the assay with SF-268 CNS. The growth in the assay with SF-295 CNS was 64.5%; in the assay on SF-539 CNS it was 89.5%; with UACC-257 melanoma, 70.4%; with M14 melanoma it was 63.6%; with HCT-15 colon, 51.4%; with HT29 colon, 55.3%. In addition, the growth in the assay with SNB-75 CNS is 113%; in the assay on SNB-19 CNS, 62.5%; in the assay with U251 CNS it was 61.6%; in the assay on PC-3 prostate it was 47.2%; with SK-MEL-5 melanoma it was 18.1%; with UACC-62 melanoma, 65.7%. For the same compound, the growth is 49.3% in the assay on LOX IMVI melanoma and 106% with SK-MEL-28 melanoma.
Turning to `COc1cccc(/C=N/NC(=O)c2ccccc2N2CCCC2)c1O`, the growth in the assay with DU-145 prostate is 68%; in the assay with K-562 leukemia it was 13.6%; in the assay with MALME-3M melanoma it was 75.7%; in the assay on MDA-MB-231 breast, 47.8%; with RXF 393 renal, 63.8%; in the assay with SF-268 CNS, 38.8%. The growth is 86.2% in the assay on SF-295 CNS; 61.8% with SF-539 CNS; -29.8% (active) in the assay with UACC-257 melanoma; 48.5% in the assay with M14 melanoma; 19.4% in the assay with HCT-15 colon; 69.3% in the assay on HT29 colon. The growth was 67.4% in the assay on SNB-75 CNS; 65.8% in the assay with SNB-19 CNS; 46.7% in the assay with U251 CNS; 72% in the assay on PC-3 prostate; 58.4% in the assay with SK-MEL-5 melanoma; 42.5% with UACC-62 melanoma. The growth was 25.4% in the assay on LOX IMVI melanoma and 72.1% in the assay on SK-MEL-28 melanoma.
On to `N#C/C(=C\C=C\c1ccc(-c2cc(Cl)ccc2Cl)o1)c1nc2ccccc2s1`, for which the growth in the assay on DU-145 prostate is 112%; with K-562 leukemia it was 100%; in the assay with MALME-3M melanoma it was 95.4%; with MDA-MB-231 breast, 72%; in the assay with RXF 393 renal, 99.3%; in the assay with SF-268 CNS, 98.6%. Also, the growth in the assay with SF-295 CNS was 96.5%; with SF-539 CNS it was 93.9%; in the assay on UACC-257 melanoma, 95%; in the assay with M14 melanoma it was 103%; in the assay on HCT-15 colon, 102%; with HT29 colon, 108%. The growth in the assay with SNB-75 CNS is 77.1%; with SNB-19 CNS, 92.2%; in the assay on U251 CNS it was 107%; with PC-3 prostate, 93.2%; with SK-MEL-5 melanoma, 97.5%; in the assay on UACC-62 melanoma, 83.1%. In addition, the results for the growth with LOX IMVI melanoma and in the assay with SK-MEL-28 melanoma were 90.9% and 118%, respectively.

(Values after PubChem BioAssay (NCI).)
